Data on 84 sequences can be found in the OligoGym collection.

Some targets named below: PLA2G4F; PLA2R1; PKLR; PLA2G4A; PML; POLR3B; PPIP5K1; PPY; PPP3R1; PPP2R4; PPP2R2B; PQLC1; PRKAR1B; PRPS2; PRSS27; PSKH2; PTBP2; PYROXD1.
Common to all, as to test: pooled miR-30 sensor sort-seq; sequence = guide strand
Conditions in all cases: shRNA
Note: reference of the scale not given here.

Turning to TTGTTCAGGACGTTGTATCGAC, the sensor-assay potency score (higher = more potent) with PLA2G4F turned out to be 0.0752.

TTGAGCATTCAACCAAACCATC had a sensor-assay potency score (higher = more potent) in the experiment with PLA2R1 of -1.81. With TTACTTTTAAATTTTATCCAGG, the sensor-assay potency score (higher = more potent) with PLA2R1 is -0.532.

Consider TCAATTTTGCTGATGATCTTGA, for which the sensor-assay potency score (higher = more potent) with PKLR amounted to 0.666. Take TAAAGCTGAATCACTCACCAAG: in the experiment with PLA2G4A, the sensor-assay potency score (higher = more potent) was -0.42. TTTGCTTCCAAATAAGTCGGGA yielded a sensor-assay potency score (higher = more potent) in the experiment with PLA2G4A of 0.33.

Take TGAACTCGCACCACTCTGCAAA: the sensor-assay potency score (higher = more potent) with PLA2G4F is -0.822.

Turning to TTGCAGGTAACAGATCCGGGGT, in the experiment with PLA2G4F, the sensor-assay potency score (higher = more potent) is -0.679.

In the experiment with PLA2G4F, TATATTTGCATGATGTGGCCAC came in with a sensor-assay potency score (higher = more potent) of 0.329.

TTTGTCGCTCCACACCTGGGGC had a sensor-assay potency score (higher = more potent) in the experiment with PLA2G4F of -1.27. In turn, ATGGACTTTGCTAAGTCTCTTT came in with a sensor-assay potency score (higher = more potent) with PKLR of -0.987. In turn, TTCTTCATTAATCTCCTCTGGC had a sensor-assay potency score (higher = more potent) with PLA2G4A of -0.109. In the case of TTGTTCTTGATAGCAGTGCATC, in the experiment with PLA2G4F, the sensor-assay potency score (higher = more potent) is -1.66. Regarding TATCACAACCTACTTCTGCAGA, the sensor-assay potency score (higher = more potent) with PLA2R1 was -0.52. In the experiment with PKLR, AATCATCATCTTCTGAGCCAGG displayed a sensor-assay potency score (higher = more potent) of -0.988. TTTTTCACTATGAAATACCTTG had a sensor-assay potency score (higher = more potent) with PLA2R1 of -0.37. The same measure, in the same setting: the result for TAATGCACTGTTATCAGCCTGA reads 0.301.

In turn, TTCTTGATAGCAGTGCATCCAG registered a sensor-assay potency score (higher = more potent) with PLA2G4F of -0.546. The same measure, in the same setting: the result for TCGTCTGTGATATTCACACTGC reads -0.569.

In the experiment with PLA2G4A, TAGTTCTTCATTAATCTCCTCT had a sensor-assay potency score (higher = more potent) of 0.214. The same measure, in the same setting: the result for TAGTCAGTGAATAACATTCATA reads -0.999.

TCGTGGTTCTCAATTTTGCTGA registered a sensor-assay potency score (higher = more potent) with PKLR of -0.424. Still for that read-out and setting: the value for TGTGGCACAGACAACAGGCTTG was -0.0127. Regarding TAGTATCACAACCTACTTCTGC, the sensor-assay potency score (higher = more potent) in the experiment with PLA2R1 was -0.635. TTGGCCACTATCCTAGTCTGGG displayed a sensor-assay potency score (higher = more potent) in the experiment with PLA2G4F of -0.525. With TACAAGGTTGACATATACCAGG, in the experiment with PLA2G4A, the sensor-assay potency score (higher = more potent) is -0.86.

The sequence TAGCTCCTCAAACAGCTGCCGG gave a sensor-assay potency score (higher = more potent) with PKLR of -1.23. Still for that read-out and setting: the result for TAATTGGACACAGACTTTCAGG reads -0.61. As to TATCACATCAATGTTGTTCAGA, the sensor-assay potency score (higher = more potent) with PLA2G4A worked out at 0.0915. As to TTTCTGAGCACAACTCTGGGTG, the sensor-assay potency score (higher = more potent) in the experiment with PLA2R1 is -0.349.

Sequence TTGCACATAGCAGTCGGCTTTG returned a sensor-assay potency score (higher = more potent) in the experiment with PLA2G4F of -0.794.

Take TTCTTGAGTTTGAAGCTGCTGG: the sensor-assay potency score (higher = more potent) in the experiment with PML was -0.233.

In the experiment with POLR3B, TAACAATGAAGTAGCCACCTGG had a sensor-assay potency score (higher = more potent) of -0.287. Turning to TAAAGCATGATGACAATCTGGG, the sensor-assay potency score (higher = more potent) with PPIP5K1 amounted to 0.285. Turning to TGTATCTACGGAGATCAGCTGC, the sensor-assay potency score (higher = more potent) with PPY came to 0.303. In the experiment with PPP3R1, TTTGTCTACAATTTGCTGTAAC registered a sensor-assay potency score (higher = more potent) of -1.15. With TTGAAGTGCTGGATCACAGGGA, the sensor-assay potency score (higher = more potent) with PPP2R4 is 1.03. In the experiment with PPP3R1, TTAAATCTCTTTCCTAGCCTTT gave a sensor-assay potency score (higher = more potent) of -0.556. The sequence TTGAAGACAATAGCTATTTGGT registered a sensor-assay potency score (higher = more potent) with PPP2R4 of -0.254. For TCTGTTGCTTGGATCTTCCGGC, the sensor-assay potency score (higher = more potent) with PPP2R2B worked out at 0.454. In the case of TAGCCTTTTAATTTCATCCGCA, the sensor-assay potency score (higher = more potent) with PPP3R1 worked out at 0.489. Same read-out and setting: the value for TTTGCTGTAACTGTGTATCTTT was 0.559.

For the sequence TTCTATTTCTAAACTCTTCAGG, the sensor-assay potency score (higher = more potent) with PPP2R2B was 0.0206. Consider TGGAACTGTGTGGATCTCCTTT, for which the sensor-assay potency score (higher = more potent) with PPP2R4 was -1.01. On the same count and under the same terms, the value for TTTTGGAATGATGAAGTTCTGA was -0.939. In the case of TAACAGAGCCACGCAGGTGGAC, in the experiment with PPY, the sensor-assay potency score (higher = more potent) is -1.08.

Consider TATTTGGTCATCCACCCGGAGC, for which the sensor-assay potency score (higher = more potent) with PPP2R4 is -1.25. On to TTTTGTCTACAATTTGCTGTAA, for which the sensor-assay potency score (higher = more potent) in the experiment with PPP3R1 was -0.67. On to TTGAGGGTAAGGATGAATCCGA, for which, in the experiment with PPP2R4, the sensor-assay potency score (higher = more potent) was -0.403. The sequence TTGATGCTCATGCCCTCCGTGG showed a sensor-assay potency score (higher = more potent) with PQLC1 of -1.49. As for TTACTCGCTGTACTAAAGGATT, in the experiment with PPP3R1, the sensor-assay potency score (higher = more potent) is -1.35. In the experiment with PPY, TGATGTATCTACGGAGATCAGC gave a sensor-assay potency score (higher = more potent) of -1.04. In the experiment with PPP3R1, TCTCCTTTGACACTGAACTGAG registered a sensor-assay potency score (higher = more potent) of -0.401.

As to TTCTCATCCACAAAGTGTCTGG, the sensor-assay potency score (higher = more potent) with PPP2R4 was -0.351. Sequence TACTGGGCCATCTGCTCTGGTG showed a sensor-assay potency score (higher = more potent) in the experiment with PPY of -1.25.

Regarding TTTTTGTGGATATCTAGGCCAC, the sensor-assay potency score (higher = more potent) with PPP3R1 was -0.626. In the case of AATATAGCCATCTTTATCCATG, the sensor-assay potency score (higher = more potent) with PPP3R1 is -1.54. Consider TTTAGGTAAACAGCCACCTCAG, for which the sensor-assay potency score (higher = more potent) with PPP2R4 is -0.616.

For the sequence TATCTACGGAGATCAGCTGCAT, in the experiment with PPY, the sensor-assay potency score (higher = more potent) came out at 0.435.

In turn, TCTGGTGTGGCATTGTCCCCTG yielded a sensor-assay potency score (higher = more potent) with PPY of 0.0817. The sequence TGTTGATGTATCTACGGAGATC yielded a sensor-assay potency score (higher = more potent) with PPY of -1.64. TAAAATCACAACTAGCACTTAA registered a sensor-assay potency score (higher = more potent) with PPP3R1 of -0.328. For ATCTACGGAGATCAGCTGCATA, the sensor-assay potency score (higher = more potent) with PPY is -1.14. For TTATCTGCATTTATTATGGTTT, the sensor-assay potency score (higher = more potent) with PPP3R1 is -0.79. As for TTTAATCTGAACAGCAATGAGG, the sensor-assay potency score (higher = more potent) with PPP2R4 is -0.87. Same read-out and setting: the result for TTCATCTCGGTAATAAACAGGA reads 0.112. In the case of TTCAATAACACTTAGTTGGCTT, in the experiment with PPP3R1, the sensor-assay potency score (higher = more potent) was determined as 0.15.

TCCTCTTTGTGTCTTTTCCCAT showed a sensor-assay potency score (higher = more potent) with PPY of -1.36. In turn, TCTGCTTCCTCGGAGACTCTGT showed a sensor-assay potency score (higher = more potent) in the experiment with PPP2R4 of 0.193.

On to TGTAGTAACAGAGCCACGCAGG, for which the sensor-assay potency score (higher = more potent) with PPY was -1.22. In turn, TTTGGAATGATGAAGTTCTGAG came in with a sensor-assay potency score (higher = more potent) with PPP2R4 of -0.0141. Consider AGCATGTTGATGTATCTACGGA, for which the sensor-assay potency score (higher = more potent) with PPY is -1.31.

The sequence ATCAGCTGCATACTGGGCCATC gave a sensor-assay potency score (higher = more potent) in the experiment with PPY of -1.61. For TAGAGGGAACACAGCTTGCTGC, in the experiment with PPP2R2B, the sensor-assay potency score (higher = more potent) is -0.62.

For TTCCTCTTGAGGATCTCAGAGC, the sensor-assay potency score (higher = more potent) with PRKAR1B was -0.844. Sequence TTGTCCTTTTTATCTTGTCGGG had a sensor-assay potency score (higher = more potent) in the experiment with PRPS2 of -0.968. The sequence TTGTCGTTAATTTCCCCGCAGC registered a sensor-assay potency score (higher = more potent) with PRPS2 of -0.905. TTACAAATGAGTCTGGTGGGGC gave a sensor-assay potency score (higher = more potent) with PRSS27 of -0.115. Same read-out and setting: the result for TTGGTAGCCAAACTCGGTGTCT reads -0.152. Sequence AAATTTTCGACTCTTCACCTGG displayed a sensor-assay potency score (higher = more potent) with PSKH2 of 0.215. Take TAGTTTGTCTATAAAGTCCTTC: in the experiment with PSKH2, the sensor-assay potency score (higher = more potent) is -0.109. As for TAGCTGTACAGTCTGATGTTTA, in the experiment with PTBP2, the sensor-assay potency score (higher = more potent) is -0.892. In the experiment with PYROXD1, TTAATTCATGATCTGAACCTAA registered a sensor-assay potency score (higher = more potent) of -0.379. Take TAACTCAATACAGTCATTCATT: the sensor-assay potency score (higher = more potent) with PYROXD1 was -0.8.
